Source: the supplement of paper PMC6555819

Assays:
Experiment in all cases: PBM binding z-score (relative to random genomic background probes); higher = stronger binding; sequences stand for … in GC…GCGATTGACAGCGTAGAATGAAGG
[1] = system: RARb homodimer (NR concentration 270 nM)
Outline: (§1)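 Ligand-free nuclear receptor dimers were applied to custom Agilent 4×180K protein-binding microarrays whose double-stranded probes carried direct-repeat seeds, single-nucleotide variants, half-site ablations and random human genomic background sequences in 34-nt variable regions. Incubation lasted 1 h. Binding z-scores were computed against the random background probes from regression-normalized fluorescence.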

[2] = system: RARg:RXRa (NR concentration 270 nM, RXRa partner concentration 90 nM)
Outline: as §1

[3] = system: RARg homodimer (NR concentration 270 nM)
Outline: as §1

[4] = system: RXRa DBDmut IVT, anti-RXR (DBD mutation: RXRa K156A/R161A, NR concentration 90 nM)
Outline: as §1

[5] = system: RXRa homodimer (NR concentration 180 nM)
Outline: as §1

[6] = system: THRa:RXRa (NR concentration 90 nM, RXRa partner concentration 90 nM)
Outline: as §1

[7] = system: THRa homodimer (NR concentration 90 nM)
Outline: as §1

[8] = system: VDR:RXRa (NR concentration 270 nM, RXRa partner concentration 90 nM)
Outline: as §1

[9] = system: VDR homodimer (NR concentration 270 nM)
Outline: as §1

Sequence	PBM binding z-score [1]	PBM binding z-score [2]	PBM binding z-score [3]	PBM binding z-score [4]	PBM binding z-score [5]	PBM binding z-score [6]	PBM binding z-score [7]	PBM binding z-score [8]	PBM binding z-score [9]
CCACACAGGTGAGAAGGTAACTCAGCCTCGATTA	0.713	0.766	0.648	0.395	0.675	0.428	0.324	0.0106	-0.221
CCTAGCAGGCCAATCTGGGTCACTCTAGGCTTGA	2.09	0.781	1.14	0.254	0.361	3.2	0.202	0.251	-0.375
CCTACTGGGCCATCAGGTCATAGATATCAACGTT	2.46	2.03	1.95	-0.116	1.28	3.09	2.91	1.25	1.11
CCTGGTAGGTCAATGGTCAGCTAAAGCAGCTCGC	2.92	3.75	4.04	0.676	2.66	1.56	0.243	1.33	0.307
GCTAGCAGGCCATTTTGGTCACTCAATGACGGGC	0.0226	-0.296	0.212	-0.337	-0.426	-0.234	-0.974	-0.816	-0.748
CCTATTAGTTGACCATTAGGGCAACCGAAGCTCG	1.68	0.667	0.891	0.456	0.374	0.945	0.78	0.563	0.844
GCATATAGGTAATAGAAGGTGAAAGTCCGATTGT	0.803	0.423	0.585	0.488	0.618	2.5	-0.242	0.0859	0.274
TCTTGTAGATCAACTGGAGGTTAAGAAAGATCGA	0.645	1.23	0.313	0.336	0.971	1.1	-0.207	0.589	-0.0194
CGAACTAGGTCATTGACAGGACACTGAATAGTAA	2.8	4.6	3.84	2.58	2.46	3.03	1.06	2.52	1.18
CTCGAAAGGTCGGTTGAGGTGAGTAGACGGATAA	2.44	2.67	2.67	0.673	2.28	5.01	1.3	1.99	0.235
CGTCCAAGGTCAATGCTCGGTCAGTGAAAGCATT	4.62	6.85	6.5	3.69	5.11	3.71	2.09	4.21	2.86
GCTCGGAGGACAAGGCCAGAGCTTTGTCCGTAGA	0.141	-0.322	-0.004	-1.09	-1.17	0.254	-0.595	-1.03	-0.801
AAGACAGGGTCACTAGGCCAGAGTAGGTACGAAT	3.02	4.97	4.66	2.26	5.58	3.1	0.755	3.9	1.87
CCTCCTGGGCCATCAGGTCATTGATATCAACGTT	2.47	1.98	1.71	-0.401	1.15	3.04	3.09	1.76	1.18
CCTTGTTGGTCAGGAGGTCACACACCGGATATGA	4.42	4.76	4.32	0.608	4.89	3.33	2.47	3.79	2.17
CCTACTAGGCCAAGGTCATTGATCAGTCAAAGCA	3.74	3.86	3.68	2.31	3.64	3.52	3.01	–	3.34
ATCTCTAGGTAAGACTAAGTTCAGTGAAGAACGC	1.85	0.933	0.697	0.96	0.46	1.34	0.876	1.7	2.25
CCAGACAGGCGAAAGGTAACTCAGTCTGGTACGC	-0.261	0.0389	-0.491	-0.267	0.25	-0.18	-0.896	-0.255	-0.57
CGAATGAGGGCATGAGTTGATAGCAAATGCCGAT	0.499	1.14	1.58	2.3	1.03	1.83	0.345	1.48	1.33
ATCTCTAGGTAAGACTCGGTTCAGTGAAGAACGC	0.578	0.12	0.211	0.708	0.162	0.549	0.875	1.05	2.06
GATACAGGGTCATGGCCAGAGTACGCGTATTGAT	3.44	5.62	5.09	2.44	6.72	3.78	0.968	4.83	2.77
ATCGAAACGTCGAAGGTGAGTATACCCACCCGAA	-0.0717	0.382	0.461	-1.07	0.361	0.0237	-0.567	-0.229	-0.497
ATCTCTAGGAAAAGATAGTTCAGTGAATGCAAAT	0.679	0.447	0.556	0.143	0.0291	0.206	-0.344	0.581	0.566
CCTACTGGGCCACGAAAGGTCATTGGTTCAGTGA	4.95	4.88	4.56	0.546	5.25	3.8	1.18	4.55	3.08
